Bioassay records as filed in PubChem BioAssay.
This is a sample that favours compounds with a hit; in the whole collection about 0.44% have one here.
YopH PTP inh: YopH (Yersinia) phosphatase inhibition. AID 898. fluorescence Ex485/Em525. actives 0.16% (n = 140,000). inhibition, % (concentration not given with the values); in the data active means inhibition above about 50%
RmlC RmlD mix: RmlC/RmlD inhibition, mixture screen. RmlC/RmlD coupled enzyme inhibition, 384-well mixture HTS. inhibition, % at 5.5 µM. actives 0.39% (n = 110,000). AID 1532; in the data active means inhibition above about 30%, passing the limit was not always enough
RmlCD fluor art: counter-screen for RmlC/RmlD inhibitors: fluorescence artifact | shares compounds with RmlC RmlD mix | RmlC/RmlD assay fluorescence artifact counter-screen | calls only | actives 96% (n = 360); call rule not given here;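 further: compound alone with no enzyme and no substrates present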
The depositor's hits bear a star.

CCCNC1=CC(=O)CC(C)(C)C1 was read as YopH PTP inh -28.9.
COc1ccc(C(=O)NNC(=O)CSc2nnc(COc3ccccc3OC)n2C)cc1 was read as YopH PTP inh -24.2.
`Nc1ccc(C(=O)OC2CCOC2=O)cc1[N+](=O)[O-]` (stereo not drawn) gave YopH PTP inh -16.3.
Screening C=CCc1cccc2cc(C(=O)Nc3ccc(F)cc3)c(=O)oc12 returned YopH PTP inh -42.8.
For CCOC(=O)c1nc(N)c(=O)n(-c2ccc(C)cc2)n1 the results were YopH PTP inh -28.2 and RmlC RmlD mix 6.8.
Screening O=c1oc2c(CN3CCOCC3)c(O)c(Cl)cc2c2c1CCCC2 returned YopH PTP inh 0.7 and RmlC RmlD mix 29.0.
`Cc1ccc2nc(-c3cc(N)cc(N)c3)oc2c1` gave YopH PTP inh -134.9 and RmlC RmlD mix 7.3.
Screening CCCCOCCCn1c(-c2ccco2)nc2nc3ccccc3nc21 returned YopH PTP inh -39.8, RmlC RmlD mix 41.2* and RmlCD fluor art active.
Screening O=S(=O)(c1ccc(Cl)s1)N1CCCc2cccc(O)c21 returned YopH PTP inh -29.2 and RmlC RmlD mix -3.8.
For Cc1ccc(S(=O)(=O)N[C@H](C(=O)Oc2ccc3c(C(F)(F)F)cc(=O)oc3c2)c2ccccc2)cc1 the results were YopH PTP inh -36.6, RmlC RmlD mix 100.7* and RmlCD fluor art active.
For O=C1c2ccccc2C(=O)N1CSc1nnc2c3ccccc3n(CCc3ccccc3)c2n1 the results were YopH PTP inh -17.8 and RmlC RmlD mix -7.3.
For Cc1cc(OCC(=O)N(C)C)c2c(-c3ccccc3)cc(=O)oc2c1 the results were YopH PTP inh -36.8 and RmlC RmlD mix -8.4.
Screening CN(C)c1c2ccccc2nc2c(F)c(F)c(F)c(F)c12 returned RmlCD fluor art active.
Cc1ccc(C(=O)C(c2ccccc2)N2Cc3ccccc3C2=N)cc1 (stereo not drawn) was read as YopH PTP inh -32.9.
`CCN(CC)c1ccc2cc(-c3nc4ccccc4n3C)c(=O)oc2c1` gave YopH PTP inh -24.3 and RmlC RmlD mix -63.6.
`CCOC(=O)c1c(NC(=S)NC(C)=O)sc(C)c1C` gave YopH PTP inh -11.6.
`COC(=O)C1=CN(CC2CCCO2)C=C(C(=O)OC)C1c1ccccc1C(F)(F)F` (stereo not drawn) gave YopH PTP inh 2.3 and RmlC RmlD mix 7.9.
For Cc1nc2c(sc3nc4c(cc32)COC(C)(C)C4)c(=O)o1 the results were YopH PTP inh -43.0, RmlC RmlD mix 41.9* and RmlCD fluor art active.
N#Cc1ccccc1NC(=O)Nc1ccc(Cl)cc1 was read as YopH PTP inh -21.6, RmlC RmlD mix 40.2* and RmlCD fluor art active.
`CN(C)CCCNS(=O)(=O)c1cc(Cl)ccc1Cl` gave YopH PTP inh -3.3 and RmlC RmlD mix 1.8.
For COc1ccc(S(=O)(=O)N2CCOCC2)cc1NC(=O)Cc1ccc(Cl)c(Cl)c1 the results were YopH PTP inh -7.0.
Screening Cc1cccn2c(=O)c3cc(C(=O)NCC4CCCO4)c(=N)n(CCN4CCOCC4)c3nc12 (stereo not drawn) returned YopH PTP inh -19.6.
COc1cccc(-c2nc(-c3ccc(NC(=O)c4cccs4)cc3)no2)c1 was read as YopH PTP inh -58.5 and RmlC RmlD mix 6.8.
`COC(=O)c1cc(-c2c(C)oc3cc(OC(C)C)ccc3c2=O)c(C)o1` gave YopH PTP inh -30.2 and RmlC RmlD mix -1.1.
`COc1ccc(C2C=C(c3ccccc3)Nc3nc(CCCO)nn32)cc1` (stereo not drawn) gave YopH PTP inh -27.6 and RmlC RmlD mix 23.9.
Screening Cc1cc(C)c2c(n1)nn1c(N3CCN(c4ccccc4)CC3)cc(C)nc21 returned YopH PTP inh -25.5 and RmlC RmlD mix -27.5.
For O=C(c1cc2c(ccc3ccccc32)oc1=O)N1CCCC1 the results were YopH PTP inh -15.9 and RmlC RmlD mix 2.9.
CCOC(=O)C1CCCN(C(=O)Nc2ccccc2)C1 (stereo not drawn) was read as YopH PTP inh -21.1 and RmlC RmlD mix -3.6.
For Cc1cccn2c(=O)c3cc(C(=O)NCCN4CCOCC4)c(=N)n(CCc4ccccc4)c3nc12 the results were YopH PTP inh -28.5.
For O=C(Nc1cccc(Cl)c1)Nc1cccc(Cl)c1 the results were YopH PTP inh -6.4 and RmlC RmlD mix -14.2.
For CN(C)CCNC(=O)c1coc(=O)c(Br)c1 the results were YopH PTP inh -6.4, RmlC RmlD mix 61.9* and RmlCD fluor art active.
CN1CCN(Cc2c(O)c(Cl)cc3c(-c4ccccc4)cc(=O)oc23)CC1 was read as YopH PTP inh -31.4 and RmlC RmlD mix -9.5.
For CCCn1c(=N)c(C(=O)NCC2CCCO2)cc2c(=O)n3cccc(C)c3nc21 (stereo not drawn) the results were YopH PTP inh -44.3, RmlC RmlD mix 87.2* and RmlCD fluor art active.
`CCOC(=O)N/N=C/c1c(F)c(F)c(F)c(F)c1F` gave YopH PTP inh -30.9.
Screening O=c1[nH]c2ccccc2n1CCCSc1cnc2ccccc2n1 returned YopH PTP inh 19.3 and RmlC RmlD mix 17.8.
Screening Nc1ccc(-c2nc3ccc(-c4nc5ccccc5o4)cc3[nH]2)cc1 returned YopH PTP inh -38.0, RmlC RmlD mix active and RmlCD fluor art active.
`CCNC(=O)NC(=O)COC(=O)c1ccccc1SCC(=O)NC(=O)NCC` gave YopH PTP inh -33.6, RmlC RmlD mix active and RmlCD fluor art active.
For Cc1nc2ccc(-c3nc4ccccc4o3)cc2[nH]1 the results were YopH PTP inh -33.8 and RmlC RmlD mix 5.6.
`COc1ccc(OC)c(/C=N/NC(=O)CC2C(=O)NN=C2C)c1` (stereo not drawn) gave YopH PTP inh -1.0, RmlC RmlD mix 53.7* and RmlCD fluor art active.
`C=CCn1c2ccccc2c2nnc(SCN3C(=O)c4ccccc4C3=O)nc21` gave YopH PTP inh -13.9, RmlC RmlD mix 49.6* and RmlCD fluor art inactive.
`O=S(=O)(c1ccc(N2CCC(c3ccc(Cl)cc3)=N2)cc1)N(CCO)CCO` gave YopH PTP inh 4.8, RmlC RmlD mix 39.5* and RmlCD fluor art active.
Screening CCNC(=O)c1cc2c(=O)n3cccc(C)c3nc2n(CCc2ccccc2)c1=N returned YopH PTP inh -13.6, RmlC RmlD mix 58.9* and RmlCD fluor art active.
`CN(C)C(=O)COc1ccc2cc(-c3ccccc3)c(=O)oc2c1` gave YopH PTP inh 17.2, RmlC RmlD mix 54.7* and RmlCD fluor art active.
Screening CCCCn1c(=O)nc2n(-c3ccccc3)c3ccccc3cc-2c1=O returned YopH PTP inh -39.0, RmlC RmlD mix 37.1* and RmlCD fluor art active.
`CCCCc1cc(=O)oc2c(CN(CC)CC)c(O)c(Cl)cc12` gave YopH PTP inh -18.9, RmlC RmlD mix 85.4* and RmlCD fluor art active.
`O=C(Nc1cccc(Cl)c1)c1csc(-c2ccccc2)n1` gave YopH PTP inh -33.3.
`COC(=O)c1sccc1NC(=O)c1ccc(OC)cc1OC` gave YopH PTP inh 26.8.
Nc1ccc(-c2nc3ccc(N)cc3o2)cc1 was read as YopH PTP inh -6.2, RmlC RmlD mix 103.9* and RmlCD fluor art active.
`CCCCc1cc(=O)oc2c(CN3CCCC3)c(O)c(Cl)cc12` gave YopH PTP inh -11.4, RmlC RmlD mix 124.0* and RmlCD fluor art active.
Screening CCCCc1cc(=O)oc2cc(C)cc(OCC(=O)O)c12 returned YopH PTP inh -13.9 and RmlC RmlD mix 24.6.
Cc1cccn2c(=O)c3cc(C(=O)NCc4ccco4)c(=N)n(CCOCCO)c3nc12 was read as YopH PTP inh -34.5 and RmlC RmlD mix 16.7.
For CCN(CC)C(=O)CC(c1ccc(F)cc1)c1ccc(OC(C)C)cc1 (stereo not drawn) the results were YopH PTP inh -11.0.
